# Where “and” joins values, the source holds several entries; their conditions need not be identical. Identical values can stand only once. Inconclusive results are not listed. Entries that show only a call come without a potency. Calls of active or inactive are those of the source. Calls follow the shape of the dose curve; as a rule, active = well fitted cell-killing curve with a large enough effect; inconclusive = small, poorly fitted or top-dose-only effect, or effect the other way; inactive = no such curve, though single readings can be large or run the other way.
# Test: Viability qHTS for spleen associated tyrosine kinase inhibitor (SYKi) drug resistant MV4-11 cells (AID 1963824); also: nearly all actives have a fitted effect of over 35% in size
# Conditions: SYKi-resistant MV4-11 viability, CellTiter-Glo, 72 h; series mostly up to 45 µM
# Text: Department of Medicine, Hematology/Oncology
# University Hospital Frankfurt, Germany.
# Trials have shown promising clinical activity of the selective SYK inhibitor entospletinib in patients with high expressing HOXA9/MEIS1 acute leukemias. As the development of resistance mechanisms is a common problem in the use of targeted drugs, we performed a chemical library screen to identify drug sensitivities in SYK inhibitor resistant AML cells. […] Glucocorticoids are potent immunosuppressants which work in part by inhibiting the transcription of cytokine genes.
# Described herein is a viability screen to look for activity in the SYK inhibitor drug resistant cell line against four NCATS compound libraries (MIPE 5.0, NPC, NPACT, and Kinase) totaling 11372 compounds. Active hits were reacquired for confirmation and further secondary assay testing.
# SEQUENCE No. (e.g., 1, 2, 3, etc.); […] (e.g., Cells, Incubation, Reagent, etc.); VALUE; DESCRIPTION.
# 1; Media; 2uL; white, solid-bottom Corning assay plate.
# 2; Compounds; 23nL; Echo acoustic dispenser.
# 3; Cell; 5uL; 500 cells per well.
# 4: Incubation; 72hr; 37 C, 5% CO2, 95% humidity.
# 5; Reagent; 3uL; CellTiter-Glo reagent (Promega).
# 6; Incubation; 10min; room temperature.
# 7; Detection; Luminescence; ViewLux plate reader (PerkinElmer).
# NOTES (numbers refer to Sequence numbers above
# 1. Quantitative high-throughput screening (qHTS) of small molecule compounds was conducted on drug resistant SYKi MV4-11 cell line.
# 2. Twenty-three nanoliter of small molecule compounds were added to each assay plates using the Echo acoustic dispenser (Beckman Coulter).
# 3. Cells were seeded into the assay plates at a final density of 500 cells in 5uL of media per well using the Multidrop Combi dispenser.
# 4. Plates were covered with stainless steel gasketed lids and incubated for 72 hours at standard cell culture conditions.
# 5. Viability was assessed by adding 3uL of CellTiter-Glo detection reagent (Promega).
# 6. Plates were covered with gasket lids and incubated for 10 minutes at room temperature.
# 7. Luminescence was measured on a ViewLux plate reader (PerkinElmer).
# Potency is read from the fitted curve at half-maximal effect.
SMILES,Potency,"viability, % of control"
C/C=C(\C)C(O)C(C)/C=C(C)/C=C/C/C(C)=C/Cc1nc(OC)c(OC)c(O[C@@H]2O[C@@H](C)[C@H](O)[C@@H](O)[C@H]2O)c1C (stereo not given in full),0.252 µM (active),–
Sc1ccccc1Cl,inactive,–
CO[C@H]1[C@H](O)[C@H](O[C@H]2CC[C@]3(C)C4CC[C@]5(C)[C@H](C6=CC(=O)OC6)CC[C@]5(O)C4CC[C@@H]3C2)O[C@@H](C)[C@@H]1O (stereo not given in full),0.0112 µM (active),–
Cc1ccc2c(c1)C1CN(C)CCC1N2 (stereo not given),inactive,–
Nc1ccn(C[C@@H](CO)OCP(=O)(O)O)c(=O)n1,–,69.1% [at 9.25 µM] (inactive)
CC(C)(C)NCC(O)c1ccccc1Cl (stereo not given),inactive,–
CC(=O)C1CCOC1=O (stereo not given),inactive,–
Cc1[nH]ncc1-c1cc2nc([C@@H]3CC4CCN3CC4)[nH]c(=O)c2s1,4.17 µM (active),–
NCC1(CC(=O)O)CCCCC1,inactive,–
C/C=C1/CN2CC[C@]34C(=Nc5ccc(OC)cc53)C2C[C@@H]1C4(CO)C(=O)OC (stereo not given in full),inactive,–
CC(C)(C)c1ccc(O)cc1,inactive,–
Clc1cccc(SC2CCNCC2)n1,inactive,–
CN1Cc2c(ccc3c2OCO3)[C@@H]2[C@H]1c1cc3c(cc1C[C@@H]2O)OCO3,2.55 µM (active),–
CCC1(CC)C(=O)C=CNC1=O,inactive,–
CN[C@@H]1Cc2cccc3[nH]c(=O)n(c23)C1,inactive,–
CCCCCn1cc(C(=O)Oc2cccc3cccnc23)c2ccccc21,23.1 µM (active),–
COC1=C[C@@H]2[C@@H]3Cc4ccc(OC)c(O)c4[C@]2(CCN3C)CC1=O,18.6 µM (active),–
CN1C[C@@H]2CN(c3ccc(-c4ccccc4)nn3)C[C@@H]2C1,0.58 µM (active),–
COc1c2c(cc3c1OCO3)CCN(C)C2,inactive,–
CCC1(c2ccccc2)C(=O)N(COC)C(=O)N(COC)C1=O,inactive,–

SMILES,Potency,"viability, % of control"
Cc1sc2c(c1C)C(c1ccc(Cl)cc1)=N[C@@H](CC(=O)OC(C)(C)C)c1nnc(C)n1-2,0.118 µM (active),–
CC(C)NCC(O)c1ccc([N+](=O)[O-])cc1 (stereo not given),inactive,–
CC[C@H](C)[C@@H]([C@@H](CC(=O)N1CCC[C@H]1[C@H](OC)[C@@H](C)C(=O)N[C@@H](Cc1ccccc1)c1nccs1)OC)N(C)C(=O)[C@@H](NC(=O)C(C)(C)N)C(C)C,inactive,–
CN1CCc2cc3c(cc2[C@H]1[C@@H]1OC(=O)c2c1ccc1c2OCO1)OCO3,6.51 µM (active),–
C1=C(c2cnc[nH]2)c2ccsc2CC1,inactive,–
COCC1OC(=O)c2coc3c2C1(C)C1=C(C3=O)C2CCC(=O)C2(C)CC1O (stereo not given),inactive,–
Oc1cccc2cccnc12,inactive,–
C=CC(C)(O)CC/C=C(\C)C(=O)O[C@H]1[C@H](O)[C@@H](CO)O[C@@H](OC(=O)[C@]23CCC(C)(C)CC2C2=CCC4[C@@]5(C)CC[C@H](O[C@@H]6O[C@H](CO[C@@H]7OC[C@H](O)[C@H](O)[C@H]7O[C@@H]7OC[C@@H](O)[C@H](O)[C@H]7O)[C@@H](O)[C@H](O)[C@H]6O)C(C)(C)C5CC[C@@]4(C)[C@]2(C)CC3)[C@@H]1OC1OC(C)C(O[C@@H]2OC[C@@H](O)[C@H](O[C@@H]3OC[C@@H](O)[C@H](O)[C@H]3O)[C@H]2O)C(O)C1O (stereo not given in full),–,77.8% [at 9.25 µM] (inactive)
C=C1C[C@]2(O)[C@@]3(C)CCC(=O)C(C)(C)C3=C(O)C(=O)[C@@]2(C)[C@@H]2C(=O)O[C@@](C)(C(=O)OC)C(=O)[C@@]12C,inactive,–
CNC(C)(C)Cc1ccccc1,inactive,–
C=C(CO)C(=O)O[C@H]1CC(=C)[C@@H]2C[C@H](O)C(=C)[C@@H]2[C@H]2OC(=O)C(=C)[C@@H]21,1.61 µM (active),–
CN(C)CCc1ccc(O)cc1,inactive,–
COc1cc(C[C@@H](C)N)c(OC)cc1C,inactive,–
C[C@]12CCC(=O)C=C1CC[C@@H]1[C@@H]2[C@@H](O)C[C@]2(C)C(=O)CC[C@@H]12,inactive,–
N#CC(O[C@@H]1O[C@H](CO)[C@@H](O)[C@H](O)[C@H]1O)c1ccccc1 (stereo not given in full),inactive,–
CCN1C[C@]2(COC)[C@H](O)C[C@H](OC)[C@]34[C@@H]5C[C@]6(O)[C@H](OC(=O)c7ccccc7)[C@@H]5[C@@](O)([C@H]([C@H](OC)[C@H]23)[C@@H]14)[C@@H](O)[C@@H]6OC,inactive,–
NNc1ccccc1,inactive,–
CCCOC(=O)c1cncn1C(C)c1ccccc1 (stereo not given),inactive,–
CN1CCCC1CCOC(c1cc2nccc(C(=O)O)c2[nH]1)c1ccccc1Cl (stereo not given),inactive,–
C[C@H]1O[C@@H](O[C@H]2[C@@H](O)C[C@H](O[C@H]3[C@@H](O)C[C@H](O[C@H]4CC[C@@]5(C)[C@H](CC[C@@H]6[C@@H]5CC[C@]5(C)[C@@H](C7=CC(=O)OC7)CC[C@]65O)C4)O[C@@H]3C)O[C@@H]2C)C[C@H](O)[C@@H]1O,47.3 nM (active) and 38.5 nM (active),–

# From PubChem BioAssay (NCATS)
